# LYPLA1 inh: LYPLA1 inhibitors, primary screen, counter-screen for PME1 inhibitor project, biochemical, fluorescence polarization, FP-Rh probe ABPP; recombinant LYPLA1; inhibition, % at 5.9 µM; AID 2174, 2009; actives 0.16% (n = 320,000);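 active = inhibition above the mean of all tested compounds plus 3 SD, set per campaign, cut at about 14% in these data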;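 note: inhibitors block serine hydrolase probe labeling of LYPLA1 so polarization falls; 0% = enzyme with DMSO and 100% = wells lacking LYPLA1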
# PME-1 inh: PME-1 inhibitors via competitive probe labeling, primary screen, biochemical, fluorescence polarization, FP-Rh probe, HTS | Protein phosphatase methylesterase 1 (Homo sapiens), Q9Y570 | AID 2130, 2009 | recombinant PME-1 | inhibition, % at 5.9 µM | actives 0.53% (n = 320,000);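 active = inhibition above the campaign mean of all compounds plus 3 SD, cut at about 26% in these data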;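 note: competitive labeling of PME-1 active site by serine hydrolase directed probe; 0% = PME-1 with DMSO and 100% = wells lacking PME-1 enzyme; inhibitors block probe labeling so polarization falls and inhibition rises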
# PREPL inhibitor: PREPL enzyme inhibitors, primary screen, biochemical, fluorescence polarization; recombinant PREPL, fluorescence polarization activity-based probe; actives 0.68% (n = 320,000); inhibition, % at 5.96 µM; in the data active = inhibition above about 43%;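 note: 0% = enzyme with DMSO and 100% = wells lacking enzyme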
# Target sequence (Q4J6C6 whole entry, looked up): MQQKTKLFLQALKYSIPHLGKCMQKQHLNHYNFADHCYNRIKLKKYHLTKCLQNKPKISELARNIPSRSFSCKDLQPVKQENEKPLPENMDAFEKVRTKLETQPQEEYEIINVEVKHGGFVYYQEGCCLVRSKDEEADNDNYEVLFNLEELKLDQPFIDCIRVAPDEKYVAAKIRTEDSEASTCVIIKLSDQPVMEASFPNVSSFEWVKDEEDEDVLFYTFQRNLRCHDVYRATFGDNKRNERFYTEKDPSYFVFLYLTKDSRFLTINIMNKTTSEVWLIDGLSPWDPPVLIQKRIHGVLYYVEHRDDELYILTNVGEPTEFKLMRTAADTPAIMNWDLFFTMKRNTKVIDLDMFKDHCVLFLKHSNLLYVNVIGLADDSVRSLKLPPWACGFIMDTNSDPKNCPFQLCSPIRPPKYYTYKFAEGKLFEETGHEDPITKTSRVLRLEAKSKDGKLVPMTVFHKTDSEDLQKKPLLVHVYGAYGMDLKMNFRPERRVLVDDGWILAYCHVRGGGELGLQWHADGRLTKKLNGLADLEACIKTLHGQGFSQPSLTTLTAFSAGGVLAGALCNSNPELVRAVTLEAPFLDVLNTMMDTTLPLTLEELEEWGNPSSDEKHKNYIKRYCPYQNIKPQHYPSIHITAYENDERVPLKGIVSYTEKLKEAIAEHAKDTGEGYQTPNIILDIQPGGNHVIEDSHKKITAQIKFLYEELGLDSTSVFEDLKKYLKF
# Fam108B inh: mouse Fam108B serine hydrolase inhibitors, primary screen, counter-screen for RBBP9 inhibitor project, biochemical, fluorescence polarization; recombinant Fam108B, FP-Rh probe fluorescence polarization; inhibition, % at 9.51 µM; actives 0.33% (n = 300,000); AID 1947, 2009;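 active = inhibition above the screen mean inhibition plus 3 SD, computed separately per campaign, cut at about 18% in these data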;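 note: inhibitors lower polarization as less probe binds the enzyme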
# LYPLA2 counter: LYPLA2 inhibitors, primary screen, counter-screen for PME1 inhibitor project, biochemical, fluorescence polarization, FP-Rh probe ABPP; Acyl-protein thioesterase 2 (Homo sapiens), O95372; recombinant LYPLA2; inhibition, % at 5.9 µM; actives 0.38% (n = 320,000); AID 2177, 2009;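 active = inhibition above the screen-wide mean plus 3 SD, limit set per campaign, cut at about 26% in these data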;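 note: 0% = LYPLA2 with DMSO and 100% = wells lacking LYPLA2 enzyme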
# GSTO1 inh: inhibitors of recombinant GSTO1, primary screen, counter-screen for RBBP9 inhibitor project, biochemical, fluorescence polarization; actives 1.1% (n = 300,000); activity-based probe fluorescence polarization; Glutathione S-transferase omega-1 (Homo sapiens), P78417; AID 1974, 2009; inhibition, % at 5.96 µM;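 active = inhibition above the campaign mean inhibition plus 3 SD, cut at about 35% in these data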;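 note: 0% = GSTO1-1 with DMSO and 100% = wells lacking GSTO1-1 enzyme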
# GSTO1 inh conf: GSTO1 inhibitor hit confirmation, counter-screen for RBBP9 inhibitor project, biochemical, fluorescence polarization, triplicate. shares compounds with GSTO1 inh. recombinant GSTO1, probe fluorescence polarization. inhibition, % at 5.96 µM. actives 54% (n = 2,400);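 active = inhibition above the primary screen's cutoff, its mean inhibition plus 3 SD, cut at about 35% in these data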;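 note: loss of polarization as inhibitors block binding of rhodamine sulfonate ester activity probe; 0% = GSTO1 with DMSO and 100% = wells lacking GSTO1 enzyme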
# GSTO1 recomb ABPP: inhibitors of purified human GSTO1, late-stage follow-up, biochemical, gel ABPP, SE-Rh probe, percent inhibition; shares compounds with GSTO1 inh; recombinant GSTO1, gel ABPP SE-Rh probe fluorescence; inhibition, % at 1 µM; actives 30% (n = 130); AID 463110, 2010;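 active = inhibition of the enzyme GSTO1 above about 75%, limit read from the data; inactive = inhibition below that limit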
# * hit, by the source's call; . = no result given. This is a sample that favours compounds with a hit; in the whole collection about 2% have one here.
SMILES,LYPLA1 inh,PME-1 inh,PREPL inhibitor,Fam108B inh,LYPLA2 counter,GSTO1 inh,GSTO1 inh conf,others
CC(C)(C)c1ccc(O)c(N)c1,3,3,-2,2,0,38*,1,
O=C(CN1CCCCCC1)Nc1ccc([N+](=O)[O-])cc1Cl,-2,-1,-60,-1,-2,4,.,
O=C1C=C(Nc2ccccc2O)c2ccccc2C1=O,-1,2,13,6,-2,72*,74*,
O=C(c1nc2ccccn2c1CNCCCn1cccn1)N1CCCC1,-2,4,6,-2,-6,-5,.,
COc1ccc(S(=O)(=O)N(C)CC(=O)N2CCCCCC2)cc1OC,-3,4,18,-6,1,-3,.,
S=c1[nH]c2ccccc2n2c(=S)[nH]nc12,2,-1,13,1,5,59*,39*,
O=C(Cn1nc(C(=O)O)c2ccccc2c1=O)Nc1ccc2c(c1)C(=O)c1ccccc1C2=O,0,9,11,0,7,1,.,
O=[N+]([O-])c1cc(Cc2ccccc2)cc(C=Nc2ccc(N3CCOCC3)cc2)c1O,-2,1,25,2,5,69*,5,
O=S1(=O)CCO[C@H]2Cc3ccccc3[C@H]2N1Cc1ccc(Cl)cc1,-5,11,-6,2,-3,38*,6,
CC1CCN(S(=O)(=O)c2ccc3c(c2)N(CC(=O)NCCN2C(C)CCCC2C)C(=O)CS3)CC1 (centres undefined),1,4,17,-8,5,4,.,
CC1(OC(=O)CCc2ccccc2)C(=O)C=C2C=C(c3ccc(C#N)cc3)N(C3CCCCC3)C=C2C1=O (centres undefined),0,0,16,4,5,45*,12,
CCc1ccc(NC(=O)Cn2c3[n+](c4c(F)c(F)ccc42)CCCCC3)cc1,-1,-4,31,0,-4,77*,89*,
CCc1nc(N2CCN(C(=O)CCl)CC2)c2c3c(sc2n1)CC(C)CC3 (centres undefined),-1,2,11,-2,-4,63*,79*,GSTO1 recomb ABPP=51
O=c1cc(-c2ccccc2)[nH][nH]1,0,2,10,2,-2,38*,2,
CC(=O)c1ccc2c(c1)N(CCCN1CCC(CCO)CC1)c1ccccc1S2,0,5,40,2,4,9,.,
O=C(O)CC1S/C(=N/N=C/c2ccc(-c3ccc(Cl)cc3[N+](=O)[O-])o2)NC1=O (centres undefined),0,0,13,4,-1,50*,15,
CCCCNS(=O)(=O)c1ccc(NC(=O)C(Sc2ccccc2)c2ccccc2)cc1 (centres undefined),-48,-107,-10,-56,-97,-46,.,
CC1Oc2cc3oc4c(O)c(O)ccc4c(=O)c3c(O)c2C1(C)C (centres undefined),-20,5,19,-11,-26,45*,6,
CCCOc1ccc(N)cc1N,-6,13,29,17,-1,78*,-14,
CC(=O)N=Nc1[nH]c(N)c2ccccc12,-2,-4,3,0,0,-8,.,
COc1ccc(-c2cc(=O)[nH][nH]2)cc1OC,-3,0,11,-1,-1,66*,3,
O=S(=O)(Nc1nc2ccccc2nc1N1CCN(c2ccccc2)CC1)c1ccc(F)cc1,-2,3,6,4,4,12,.,
O=C(c1ccccc1)c1ccc(C(=O)N2CCOCC2)cc1,-5,1,23,1,3,18,.,
COC(=O)CCC(=O)OC1(C)C(=O)C=C2C=C(C3CC3)N(c3cccc(C#N)c3)C=C2C1=O (centres undefined),2,5,2,6,0,58*,8,
CN1C(=O)C2(OCC(COc3ccc(Cl)cc3)O2)c2ccccc21 (centres undefined),-1,-2,-79,2,-1,-4,.,
SMILES,LYPLA1 inh,PME-1 inh,PREPL inhibitor,Fam108B inh,LYPLA2 counter,GSTO1 inh,GSTO1 inh conf,others
O=C(Nc1ccc(N2CCN(C(=O)c3ccco3)CC2)c(Cl)c1)c1cccs1,0,3,32,-5,10,-7,.,
CCN(CC)C(=O)c1cc([N+](=O)[O-])cc2c1-c1ccc([N+](=O)[O-])cc1C2=C(C#N)C#N,-2,5,0,8,-2,38*,25,
COc1ccccc1C(=O)NC(=O)COC(=O)c1nc(Cl)ccc1Cl,-3,1,-2,4,-5,-2,.,
C#CCOCCOCCOCCNc1nc(N2CCN(C(=O)CCCCCCCCCCNC(=O)[C@H](CCCCN)n3cc(CCCC(=O)O)nn3)CC2)nc(N2CCN(C(=O)CCCCCCCCCCNC(=O)[C@H](CCCCN)n3cc(CCCC(=O)O)nn3)CC2)n1,-3,-2,12,-2,-1,0,.,
CCCOc1ccc(N2C(=O)CC(N(O)c3ccccc3)C2=O)cc1 (centres undefined),-3,4,-2,1,0,18,.,
CCOCC(=O)Nc1nnc(Cc2ccc(OC)cc2)s1,-4,-5,10,5,5,39*,29,
CC1CCN(C2=C(NS(=O)(=O)c3ccc(Br)cc3)C(=O)c3ccccc3C2=O)CC1,1,3,16,4,9,32,.,
O=C(NCc1ccco1)c1cc(-c2cccnc2)nc2ccccc12,4,4,3,-2,7,38*,5,
CCN(CC)c1ccc(C(=O)NNC(=O)CNC(=O)c2cccs2)cc1,2,1,10,.,5,.,.,
COc1ccc(-n2nc3ccc(N)cc3n2)cc1Cl,8,10,14,13,9,53*,49*,
O=C(CCl)N(c1ccc(Cl)cc1)c1c[nH]c2ccccc12,-1,-11,3,-1,-2,72*,82*,GSTO1 recomb ABPP=63
COc1ccc(S(=O)(=O)Nc2c(NC3CCCCC3)c3ccccc3oc2=O)cc1OC,-5,3,-5,-1,-2,-3,.,
COc1ccc(S(=O)(=O)N(C(=O)c2ccco2)c2cc3sc(=O)oc3c3ccccc23)cc1,1,12,13,7,6,64*,19,
COc1ccc(N2CCN(C(=O)CSc3nc4ccccc4c(=O)[nH]3)CC2)cc1,-4,1,9,-1,4,12,.,
O=C(COC(=O)c1ccc([N+](=O)[O-])s1)Nc1ccccc1,0,-6,8,10,3,65*,13,
Cc1ccc(N(Cc2cc(=O)[nH]c3ccccc23)C(=O)CCl)c(C)c1,-1,4,-20,3,-1,64*,75*,GSTO1 recomb ABPP=27

# Screens as filed in PubChem.
